Experimental findings from PubChem BioAssay are described below.

Molecules are shown by their SMILES. A number with no mark means an inactive call. Active and inactive are the calls of the source.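 Rule for the calls, unless noted: active = mean inhibition over 43.08%, the solvent-only control mean plus 3 SD; inactive = the rest.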

The target of assay [1] is Nuclear receptor coactivator 3 (Homo sapiens) (UniProt Q9Y6Q9). Put plainly: SRC3 coactivator transcriptional activity inhibitors, confirmation, cell-based, luminescence, quadruplicate (AID 588792).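 Note: 0% = DMSO treated cells and 100% = gossypol at 36 µM.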 Particulars: HEK293 GAL4-SRC3 luciferase reporter, at 3.6 µM, stronger effect = higher value. In general terms: In a reporter assay the amount or activity of a reporter protein is the signal.
Sequence of Nuclear receptor coactivator 3 (Homo sapiens) (Q9Y6Q9 whole entry, looked up, the tested form may be a part): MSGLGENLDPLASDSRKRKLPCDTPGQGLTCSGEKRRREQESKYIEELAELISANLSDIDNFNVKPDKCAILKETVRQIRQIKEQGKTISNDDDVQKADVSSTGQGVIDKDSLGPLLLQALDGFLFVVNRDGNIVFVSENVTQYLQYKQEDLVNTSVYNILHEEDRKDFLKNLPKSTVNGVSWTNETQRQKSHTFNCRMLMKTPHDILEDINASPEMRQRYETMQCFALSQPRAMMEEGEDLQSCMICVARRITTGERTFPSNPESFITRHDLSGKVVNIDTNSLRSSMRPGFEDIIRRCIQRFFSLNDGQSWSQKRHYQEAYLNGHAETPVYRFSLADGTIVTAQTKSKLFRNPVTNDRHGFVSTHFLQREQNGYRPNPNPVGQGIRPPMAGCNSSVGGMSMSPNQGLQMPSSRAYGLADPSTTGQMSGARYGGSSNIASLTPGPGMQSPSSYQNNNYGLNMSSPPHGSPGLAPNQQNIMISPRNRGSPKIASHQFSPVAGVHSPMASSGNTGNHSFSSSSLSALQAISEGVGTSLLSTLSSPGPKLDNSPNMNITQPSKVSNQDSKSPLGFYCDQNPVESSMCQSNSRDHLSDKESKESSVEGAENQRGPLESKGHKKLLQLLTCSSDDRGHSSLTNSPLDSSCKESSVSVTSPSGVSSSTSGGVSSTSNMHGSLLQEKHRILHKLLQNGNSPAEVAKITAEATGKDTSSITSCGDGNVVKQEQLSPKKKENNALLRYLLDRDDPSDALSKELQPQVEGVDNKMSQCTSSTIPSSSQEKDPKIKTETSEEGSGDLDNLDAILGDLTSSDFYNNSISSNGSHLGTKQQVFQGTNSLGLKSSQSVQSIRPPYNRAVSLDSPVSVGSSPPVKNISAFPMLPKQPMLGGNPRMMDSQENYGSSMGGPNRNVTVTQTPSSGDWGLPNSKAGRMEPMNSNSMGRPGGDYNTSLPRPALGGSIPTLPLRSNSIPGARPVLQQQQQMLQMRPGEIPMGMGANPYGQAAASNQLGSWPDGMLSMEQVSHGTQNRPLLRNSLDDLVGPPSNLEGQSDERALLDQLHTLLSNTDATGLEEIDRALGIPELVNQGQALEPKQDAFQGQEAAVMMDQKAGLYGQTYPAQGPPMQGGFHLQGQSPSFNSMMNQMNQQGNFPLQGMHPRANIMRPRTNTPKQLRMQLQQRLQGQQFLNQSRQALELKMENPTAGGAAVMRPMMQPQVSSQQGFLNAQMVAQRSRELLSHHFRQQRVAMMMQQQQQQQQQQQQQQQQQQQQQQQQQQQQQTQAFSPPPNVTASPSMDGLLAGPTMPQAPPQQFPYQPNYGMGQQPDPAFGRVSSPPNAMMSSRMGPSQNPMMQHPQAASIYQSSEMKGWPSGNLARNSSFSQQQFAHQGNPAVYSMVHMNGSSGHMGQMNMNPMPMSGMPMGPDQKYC

Assay [2] deals with transactivating tegument protein VP16 (Human herpesvirus 1), Gal4-VP16 luciferase reporter. Put plainly: VP16 transactivation inhibitors, counter-screen for SRC3 inhibitor project, cell-based, luminescence, high throughput (AID 588794; in the data active = inhibition above about 30%). Particulars: mammalian cells, VP16-driven luciferase reporter luminescence; at 3.6 µM; stronger effect = higher value. In general terms: Counterscreens check selectivity or assay interference.

As to `CCOc1ccc(CNC(=O)C2Cc3cc(S(=O)(=O)N4CCCC4)ccc3N2C(C)=O)cc1` (stereo unspecified), the inhibition (usually the change of the read-out against control, counted positive when it falls) is 4.56% in assay [1] and 8.25% in assay [2].
Turning to `COc1ccc(S(=O)(=O)N2CCCCCC2)cc1C(=O)N(C)CC(=O)Nc1cc(C)ccc1C`, the inhibition in assay [1] is 8.3%; in assay [2] it was 10.6%.
In the case of `Cc1ccc(C)c(S(=O)(=O)N2CCCCC2CCNC(=O)C(=O)NCc2ccncc2)c1` (stereo unspecified), the inhibition in assay [1] is 0.55%; in assay [2], 7.08%.
Take `CCOC(=O)/C(C#N)=C/c1cc(C)n(-c2ccccc2)c1C`: the inhibition in assay [1] was 18.5%; in assay [2], 18.2%.
Taken in the same sequence, the figures for `COc1cccc(/C=N/NC(=O)CNC(=O)C(c2ccccc2)c2ccccc2)c1O` were 17.2% and 20.7%.
For `Cc1nc(SCC(=O)NNC(=O)c2ccc(F)cc2)c2ccccc2n1` the same measures were -5.28% and -10.9%.
For `COc1ccc(N/N=C/c2c(C(=O)O)ccc3ccccc23)cc1` the same measures were 31.2% and 36.5% (active).
With `CCC(O)CC(C(=O)NNc1ccccc1)C(=O)NNc1ccccc1` (stereo unspecified), the inhibition in assay [1] is -2.21%; in assay [2], 11.1%.
With `Cc1ccc(S(=O)(=O)N2C[C@H]3C(=O)C[C@@H](c4ccccc4)N(S(=O)(=O)c4ccc(C)cc4)[C@H]3C[C@H]2c2ccccc2F)cc1`, the inhibition is 6.96% in assay [1] and 2.52% in assay [2].
For `Cc1sc(-c2ccccn2)nc1OC(=O)c1ccc(F)cc1F`, the results for the inhibition in assay [1] and in assay [2] were 13.9% and 16.1%, respectively.
Taken in the same sequence, the figures for `O=C(O)c1ccc(Cl)c(S(=O)(=O)NCc2cccnc2)c1` were 0.83% and -9.62%.
For `CCCC(=O)NC(NC(=S)Nc1ccc(N=Nc2ccccc2)cc1)C(Cl)(Cl)Cl` (stereo unspecified) the same measures were 3.89% and 18.1%.
Taken in the same sequence, the figures for `O=C(NCc1cccs1)C1CCCN(C(=O)Nc2ccccc2)C1` (stereo unspecified) were 17.7% and 31.9% (active).
As for `C=CCn1c(SCC(=O)NC2CCCC2)nnc1-c1ccccn1`, the inhibition in assay [1] was -14.7%; in assay [2], -2.97%.
Regarding `Cc1c(P(=S)(c2ccccc2)c2ccccc2)[n+]2ccccc2n1CCc1ccccc1`, the inhibition in assay [1] was 25.9%; in assay [2] it was 22%.
Take `CC(=O)c1cccc(NC(=O)Nc2ccc3c(c2)N(C)C(=O)CS3)c1`: the inhibition was 32.7% in assay [1] and 3.54% in assay [2].
`CCc1ccc(N2CC(C(=O)N/N=C/c3cc([N+](=O)[O-])ccc3O)CC2=O)cc1` (stereo unspecified): the inhibition was -9% in assay [1] and 9.04% in assay [2].
As to `CCCCc1c(O)nc(SCC(=O)NCC2CCCO2)[nH]c1=O` (stereo unspecified), the inhibition is -3.37% in assay [1] and 6.46% in assay [2].
In the case of `COc1ccc(Cl)cc1NC(=O)CN(C)CC(=O)Nc1c(C)n(C)n(-c2ccccc2)c1=O`, the inhibition in assay [1] is 14.8%; in assay [2], 4.85%.
Taken in the same sequence, the figures for `c1ccc(-n2nnnc2NCCCN2CCOCC2)cc1` were -14.3% and -8.35%.
Taken in the same sequence, the figures for `COc1ccc(OCCOCC(O)CN2CCOCC2)cc1` (stereo unspecified) were -13.2% and -8.92%.
For `COc1ccccc1NS(=O)(=O)c1cc(NC(=O)c2ccc(Cl)nc2)ccc1Cl` the same measures were 9.43% and 30.7% (active).
For the molecule `CCc1nc2ccccc2c(=O)n1NCCc1ccccc1`, the figures for the inhibition in assay [1] and in assay [2] were -4.18% and 2.67%, respectively.
For `Cc1ccc(-n2c(Cl)c(Cl)nc(Cl)c2=O)cc1` the same measures were 45.3% (active) and 17.9%.
Taken in the same sequence, the figures for `CCN(CC)S(=O)(=O)c1cccc(NC(=O)Nc2cccc(C(F)(F)F)c2)c1` were 13.9% and 18%.
Regarding `CC1CCCCC12NC(=O)N(CC(=O)N1CCN(Cc3ccc(C#N)cc3)CC1)C2=O` (stereo unspecified), the inhibition is -3.89% in assay [1] and 6.63% in assay [2].
Consider `COc1ccc(-c2cc(C(=O)N(C)Cc3ccc(OC)c(OC)c3OC)c3ccccc3n2)cc1OC`, for which the figures for the inhibition in assay [1] and in assay [2] were 8.88% and 6.51%, respectively.
Taken in the same sequence, the figures for `N#CCc1c[nH]c2ccc([N+](=O)[O-])cc12` were 24% and 20%.
For `Cc1cc[n+](C(C)C(=O)c2ccc(-c3ccccc3)cc2)cc1` (stereo unspecified) the same measures were 8.52% and 32% (active).
Taken in the same sequence, the figures for `OCCNCCOc1ccc(Cl)c(Cl)c1` were 5.72% and 2.08%.
With `O=C(Nc1nc2ccccc2s1)C1c2ccccc2Oc2ccccc21`, the inhibition in assay [1] was 39.2%; in assay [2] it was 21.4%.
For the molecule `C=CCn1c(NCCc2ccccc2)nc2c1c(=O)n(C)c(=O)n2C`, the values for the inhibition in assay [1] and in assay [2] were 4.32% and 28.1%, respectively.
Taken in the same sequence, the figures for `CN1CCN(S(=O)(=O)c2ccc(Sc3nnnn3-c3ccccc3)c([N+](=O)[O-])c2)CC1` were 24.5% and 2.52%.
